DYRK1A inh – blocks rat Dyrk1A kinase activity; Q63470; ADP-Glo luminescence, NFATc1 peptide; inhibition, % at 12.5 µM; 0.43% of 310,000 active; in the data active = inhibition above about 50%;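 also: plate controls were vehicle with enzyme for no effect and no enzyme for full effect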
dFosB act – enhances mouse delta FosB homodimer DNA binding; purified delta FosB, TAMRA-CDK5 oligo fluorescence polarization; percent of positive-control signal above neutral wells; activation, % at 25 µM; 0.99% of 340,000 active;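 active = mean activation above about 17%, with every replicate also reaching it, limit read from the data, passing the limit was not always enough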
Target sequence (P13346 whole entry, looked up): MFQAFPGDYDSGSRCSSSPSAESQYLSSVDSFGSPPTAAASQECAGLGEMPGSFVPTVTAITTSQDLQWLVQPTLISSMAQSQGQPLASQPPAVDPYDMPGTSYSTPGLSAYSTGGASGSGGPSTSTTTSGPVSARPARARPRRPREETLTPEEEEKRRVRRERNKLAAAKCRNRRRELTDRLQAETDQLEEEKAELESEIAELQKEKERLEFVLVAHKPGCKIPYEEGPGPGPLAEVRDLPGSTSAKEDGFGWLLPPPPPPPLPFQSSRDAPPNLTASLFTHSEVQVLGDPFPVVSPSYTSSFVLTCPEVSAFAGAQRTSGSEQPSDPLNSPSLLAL
Rtt109 HAT inh – blocks Candida albicans Rtt109/Vps75 acetyltransferase activity. purified Rtt109/Vps75, ThioGlo CoA-SH fluorescence, 4 h. Q5AAJ8. 0.16% of 330,000 active. AID 540336. inhibition, % at 34.9 µM;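 active = inhibition of at least 50% in every replicate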
CDK5 p35 inh – inhibitors of human CDK5/p35 kinase | inhibition, % at 10 µM | 0.01% of 330,000 active | Recombinant CDK5/p35, ADP-Glo luminescence, 60 min | AID 488839;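 active = highest replicate inhibition of at least 50% and at least 75% of replicates reaching 50%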;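 also: plate controls were DMSO neutral control for no effect and GW8510 at 10 µM for full effect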
esBAF inh – blocks esBAF chromatin remodeling in mouse ES cells; Bmi1-luciferase knock-in reporter, 24 h; 100% = twice the neutral-well signal; reporter increase, % at 12.5 µM; 2% of 350,000 active; AID 602393; in the data active = activation above about 40%;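 also: 0% = median of the plate's neutral control wells and 100% = double that signal; a rise in the Bmi1 reporter signal indicates esBAF inhibition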
SMARCA2 act – activators of SMARCA2 function | MG213 cells, MMTV-luciferase reporter, dexamethasone, overnight | activation, % at 9.1 µM | 1% of 370,000 active; in the data active = activation above about 7.8%;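 also: 0% = vehicle wells and 100% = reference activator wells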
An asterisk follows results filed as active. Sampled rows, rich in hits. Any-hit rate of the full collection: about 3.2%.

`COc1ccc(C(=O)OCC(=O)c2c[nH]c3ccccc23)c(OC)c1` gave dFosB act -6, Rtt109 HAT inh -8, CDK5 p35 inh -1, esBAF inh 75* and SMARCA2 act 3.
For CN(C)S(=O)(=O)c1ccc2c(c1)C(=O)c1cc(S(=O)(=O)N(C)C)ccc1CC2 the results were DYRK1A inh 18, dFosB act 3, Rtt109 HAT inh -13, CDK5 p35 inh -1, esBAF inh -5 and SMARCA2 act 4.
For Cc1cccc(NC(=O)Nc2cccc3ccccc23)c1 the results were DYRK1A inh 6, dFosB act 6, Rtt109 HAT inh -1, CDK5 p35 inh -1, esBAF inh 10 and SMARCA2 act 0.
Screening CC(=O)N[C@H]1CC[C@@H](CCNC(=O)C2CCCC2)O[C@H]1CO returned esBAF inh 1.
For CNC[C@H]1Oc2ccc(NS(=O)(=O)c3ccc(OC)cc3)cc2CC(=O)N([C@H](C)CO)C[C@@H]1C the results were esBAF inh -4.
`O=C(NC1C(=O)NNC1c1ccccc1)c1ccc(F)cc1` (stereo unspecified) gave DYRK1A inh 0, dFosB act -1, Rtt109 HAT inh 7, CDK5 p35 inh -2, esBAF inh 19 and SMARCA2 act 0.
For Cc1c(C(=O)Nc2ccc(S(=O)(=O)N(C)C3CCN(C)CC3)cc2)oc2c(Cl)cccc12 the results were DYRK1A inh 11, dFosB act -44, Rtt109 HAT inh 66*, CDK5 p35 inh 1, esBAF inh -66 and SMARCA2 act 1.
Screening O=C(N=Nc1c(O)[nH]c2ccc(Br)cc12)c1ccco1 returned esBAF inh 60* and SMARCA2 act 0.
Screening Cn1cnc(S(=O)(=O)N2CC[C@@H]3[C@H]2c2cc(-c4cccc(F)c4)ccc2N[C@@H]3CO)c1 returned esBAF inh 10.
O=C(Nc1nc2c(F)cc(F)cc2s1)c1ccc([N+](=O)[O-])o1 was read as DYRK1A inh -3, dFosB act -2, Rtt109 HAT inh -2, CDK5 p35 inh 1, esBAF inh 57* and SMARCA2 act 0.
`Cc1ccc2c(Cl)c(C(=O)Nc3cccnc3)sc2c1` gave DYRK1A inh 2, dFosB act -24, Rtt109 HAT inh -4, CDK5 p35 inh -1, esBAF inh 55* and SMARCA2 act 1.
COc1ccc(NC(=O)N(C)C[C@H]2OCCCC[C@H](C)Oc3ccc(N(C)C)cc3C(=O)N([C@H](C)CO)C[C@@H]2C)cc1 was read as esBAF inh 19.
Screening CN(C)c1ccc(/C=C2/C[N+](C)(C)C/C(=C/c3ccc(N(C)C)cc3)C2=O)cc1 returned DYRK1A inh 5, dFosB act 22*, Rtt109 HAT inh 4, CDK5 p35 inh -1 and SMARCA2 act -5.
Screening CCc1c(O)nc(SCC(=O)c2ccccc2)n(-c2ccccc2)c1=O returned dFosB act -11, Rtt109 HAT inh -10, CDK5 p35 inh -1, esBAF inh -1 and SMARCA2 act 0.
COc1ccc(C2CC(c3ccc(Cl)cc3)=NN2C(C)=O)cc1 (stereo unspecified) was read as DYRK1A inh 12, dFosB act -12, Rtt109 HAT inh -1, CDK5 p35 inh 0, esBAF inh 52* and SMARCA2 act 0.
`COc1cccc(-c2nc3ccc(C(=O)NC(C)Cc4cccnc4)cc3o2)c1` (stereo unspecified) gave DYRK1A inh 6, dFosB act -25, Rtt109 HAT inh 23, CDK5 p35 inh 1, esBAF inh 54* and SMARCA2 act 3.
`Cc1ccc(S(=O)(=O)n2nc(-c3ccco3)nc2SCc2ccccc2)cc1` gave DYRK1A inh -7, dFosB act -4, Rtt109 HAT inh -11, CDK5 p35 inh -1, esBAF inh 48* and SMARCA2 act 0.
COc1ccc(S(=O)(=O)Nc2ccc3c(c2)C(=O)N([C@H](C)CO)C[C@H](C)[C@H](CN(C)Cc2ccccc2)OCCCC[C@@H](C)O3)cc1 was read as esBAF inh 0.
`O=C(Nc1ccc2c(c1)OCCO2)Nc1ccc2c(c1)OCO2` gave DYRK1A inh -2, dFosB act -5, Rtt109 HAT inh -3, CDK5 p35 inh 0, esBAF inh -37 and SMARCA2 act 5.
CSc1ccccc1C(=O)N1CCc2ccc(NC(=O)c3ccccn3)cc2C1 was read as esBAF inh 46* and SMARCA2 act -3.
Screening FC(F)(F)c1cccc(-c2cc3nc(NC4CCCCC4)ccn3n2)c1 returned esBAF inh 43* and SMARCA2 act -1.
For Oc1ccccc1/C=N/NC(=S)NC1CC2CC1C1C=CCC21 (stereo unspecified) the results were dFosB act -11, Rtt109 HAT inh 19, CDK5 p35 inh 2, esBAF inh 57* and SMARCA2 act 0.
O=C(Nc1ccc(-c2nc3ccccc3s2)cc1)c1cc(-n2cnnc2)ccc1Cl was read as DYRK1A inh -9, dFosB act 0, CDK5 p35 inh 4, esBAF inh 60* and SMARCA2 act -4.
Screening C[C@H]1CN([C@@H](C)CO)C(=O)CCCn2cc(nn2)CO[C@H]1CN(C)Cc1cccc(O)c1 returned esBAF inh 0.
`O=C(/C=C/c1ccc(N2CCCCC2)c([N+](=O)[O-])c1)c1ccc(O)cc1` gave DYRK1A inh 7, dFosB act -8, Rtt109 HAT inh 1, CDK5 p35 inh 0, esBAF inh 60* and SMARCA2 act 5.
`COc1ccc(C)cc1NC(=O)C1CCN(S(=O)(=O)c2cccc3cccnc23)CC1` gave DYRK1A inh -4, dFosB act -5, Rtt109 HAT inh 22, CDK5 p35 inh -3, esBAF inh 8 and SMARCA2 act 0.
`CC(C)Cc1nnc(NC(=O)C23CC4CC(CC(C4)C2)C3)s1` gave DYRK1A inh -2, dFosB act -6, CDK5 p35 inh -1, esBAF inh 15 and SMARCA2 act -3.
Screening Cc1ccc(C(=O)Nc2cccnc2)cc1C returned esBAF inh 46* and SMARCA2 act 4.
`Cc1cc(CNC(=O)c2cccc(OC3CCN(S(=O)(=O)N(C)C)CC3)c2)on1` gave DYRK1A inh -8, dFosB act -4, Rtt109 HAT inh 5, CDK5 p35 inh 1, esBAF inh 71* and SMARCA2 act 0.
`C[C@@H]1CCCCO[C@@H](CN(C)C(=O)CCC(F)(F)F)[C@H](C)CN([C@@H](C)CO)C(=O)c2cc(NC(=O)CCC(F)(F)F)ccc2O1` gave esBAF inh 5.
For Cc1ccc(C(=O)c2cc3ccccc3o2)cc1[N+](=O)[O-] the results were DYRK1A inh 0, dFosB act -2, Rtt109 HAT inh -5, CDK5 p35 inh 0, esBAF inh 67* and SMARCA2 act 0.

Screening data deposited in PubChem by several laboratories.
